# From PubChem BioAssay
# 3CLpro inhibitor – SARS-CoV 3CLpro protease inhibitors, primary screen, biochemical, quenched FRET; Replicase polyprotein 1ab (Severe acute respiratory syndrome coronavirus), P0C6X7; 290,000 compounds, 0.14% hits; recombinant SARS-CoV 3CLpro, quenched FRET peptide cleavage; inhibition, % at 6 µM; in the data active = inhibition above about 12%
# DUSP3 inh – VHR1 phosphatase inhibitors, primary screen, biochemical, absorbance, uHTS | 290,000 compounds, 0.52% hits | recombinant VHR phosphatase, pNPP absorbance | Dual specificity protein phosphatase 3 (Homo sapiens), P51452 | inhibition, % at 13.3 µM | AID 1654, 2009; in the data active = inhibition above about 50%
# CCHF vOTU inh – CCHFV vOTU protease inhibitors, primary screen, biochemical, Pep-AMC substrate, fluorescence | 370,000 compounds, 0.55% hits | inhibition, % at 11.5 µM | Crimean-Congo hemorrhagic fever virus L polyprotein viral ovarian tumor (vOTU) protease …; in the data active = inhibition above about 30%; note: 0% = vehicle wells with enzyme and 100% = no enzyme wells
# PriA SSB inh – inhibitors of Klebsiella pneumoniae PriA binding to SSB C-terminal tail, primary screen, biochemical, AlphaScreen; AlphaScreen SSBct-PriA binding, biotinylated peptide; inhibition, % at 33 µM; 430,000 compounds, 0.6% hits; PriA–SSB C-terminal tail interaction (Klebsiella pneumoniae); in the data active = inhibition mostly above about 37%, no sharp cut-off; inactive = mostly below about 20%;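 note: plate controls were negative control peptide for no effect and reference peptide for full effect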
# RecA splice inh – Mtb RecA intein splicing inhibitors, primary screen, biochemical, fluorescence, HTS; cell-free RecA intein splicing; inhibition, % (test concentration not listed); 290,000 compounds, 0.75% hits; in the data active = inhibition above about 30%;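 note: 0% = vehicle wells and 100% = reference inhibitor control wells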
# Target sequence (P9WHJ3 whole entry, looked up, canonical isoform): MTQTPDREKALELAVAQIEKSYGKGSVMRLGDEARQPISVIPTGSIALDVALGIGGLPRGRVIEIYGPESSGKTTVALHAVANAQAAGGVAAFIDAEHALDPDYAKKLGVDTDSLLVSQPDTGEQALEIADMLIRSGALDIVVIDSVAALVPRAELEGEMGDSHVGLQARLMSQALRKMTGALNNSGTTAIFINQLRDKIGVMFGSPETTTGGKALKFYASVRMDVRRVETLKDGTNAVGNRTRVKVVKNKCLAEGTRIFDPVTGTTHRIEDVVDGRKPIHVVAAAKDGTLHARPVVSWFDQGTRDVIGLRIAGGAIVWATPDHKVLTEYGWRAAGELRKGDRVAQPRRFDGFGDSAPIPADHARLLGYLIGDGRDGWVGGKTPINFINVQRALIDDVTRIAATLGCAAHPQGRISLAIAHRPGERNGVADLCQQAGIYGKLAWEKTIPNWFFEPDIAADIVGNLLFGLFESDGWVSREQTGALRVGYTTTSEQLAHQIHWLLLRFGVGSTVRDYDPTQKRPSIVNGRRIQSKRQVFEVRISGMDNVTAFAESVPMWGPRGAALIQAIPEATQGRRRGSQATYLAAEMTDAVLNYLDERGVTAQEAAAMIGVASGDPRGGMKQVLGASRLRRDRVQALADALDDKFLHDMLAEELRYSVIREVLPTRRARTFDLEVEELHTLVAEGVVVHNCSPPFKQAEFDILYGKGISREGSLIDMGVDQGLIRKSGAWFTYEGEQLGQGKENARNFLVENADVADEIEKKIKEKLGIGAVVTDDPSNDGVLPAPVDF
# GFP chromo cs – counter-screen: blocks GFP chromophore formation, dose response, counter-screen, biochemical, fluorescence, homogeneous; shares compounds with RecA splice inh; cell-free GFP chromophore formation; EC50, µM; 2,100 compounds, 83% hits; AID 434968, 2010; call rule not given here
# Numbers without * were called inactive; ? = inconclusive; / = no result shown. Most compounds without a hit are left out; they make up all but 1.7% or so of the library.
SMILES,3CLpro inhibitor,DUSP3 inh,CCHF vOTU inh,PriA SSB inh,RecA splice inh,GFP chromo cs
CS(=O)(=O)N1C2CCC1CC(NS(=O)(=O)C1CC1)C2 (stereo not drawn),/,/,/,-16.0,/,/
Cn1c(SCC(=O)NCC2CCCO2)ncc(C(=O)Nc2ccccc2)c1=O (stereo not drawn),/,/,-6.8,-9.5,45.5*,>38
O=C1NCCCc2c1oc1cc(Br)c(O)c(Br)c21,0.3,-13.1,4.4,-5.0,-13.1,/
Cc1cc(=O)[nH]c(-n2nc(C(C)(C)C)cc2N)n1,/,/,/,-15.0,/,/
COc1ccc(C(C)(C)C)cc1NC(=O)COC(=O)c1cc(SC)ccc1Cl,0.7,-18.5,20.2,-32.7,1.9,/
O=C1C[C@@]2(CCN(S(=O)(=O)c3cccs3)C2)Oc2ccccc21,/,/,/,-17.0,/,/
COc1ccc(OC)c(N2C(=O)C(Cl)=C(N3CCCCC3)C2=O)c1,0.8,-5.4,-4.2,-7.2,62.6*,16.9*
C=CCc1cccc(C=Nc2c[nH]c(=O)[nH]c2=O)c1O,-6.0,5.8,-11.7,1.1,/,>38
Cc1ccc(C(=O)NC(=S)NNS(=O)(=O)c2ccc(C)cc2)cc1,-2.0,-14.5,-1.4,13.8,41.5*,>38
COc1nc(C)cc(C)c1C#N,/,/,/,-24.0,/,/
c1ccc(CNc2nc(NCc3ccccc3)c3ccccc3n2)cc1,1.6,35.5,/,8.0,60.0*,22.8*
CN(C)c1ccc(C2C(=C(O)c3ccc(Br)cc3)C(=O)C(=O)N2C)cc1 (stereo not drawn),/,/,/,-5.2,/,/
COc1ccc(C(=O)n2nnc3ccccc32)cc1Br,-3.5,-7.5,/,-13.0,34.5*,>38
Cc1cc(C)c2c(c1)-c1c(ssc1=S)C(C)(C)N2C(=O)CSc1nncn1C,-1.4,11.7,3.9,52.1,45.8*,9.77*
COc1ccc2scc(N3CC(C)CC(C)C3)c(=O)c2c1 (stereo not drawn),/,/,/,13.0,/,/
COC(=O)c1cc(NC(=O)CSc2nc3scc(-c4ccc(C)o4)c3c(=O)n2-c2ccccc2)cc(C(=O)OC)c1,/,/,/,-9.0,/,/
CC(=O)Nc1ccc(NC(=O)c2nc(S(=O)(=O)Cc3ccccc3)ncc2Cl)cc1,-3.5,16.5,-4.0,-13.1,39.9*,26.1*
O=C1C(Cl)=C(N2CCCCC2)C(=O)N1c1ccccc1Cl,3.5,4.8,1.5,-78.2,76.7*,6.17*
COc1ccc(C(C(=O)NC2CCCCC2)N(C(=O)CCl)c2ccc(Cl)cc2)cc1 (stereo not drawn),6.8,4.0,/,-5.3,67.3*,?
Cc1ccc(-n2ncc3c(C)nn(CC(=O)Nc4cc(C)on4)c(=O)c32)c(C)c1,/,/,/,-5.0,/,/
O=[N+]([O-])c1ccc(Sc2nc3ccccc3o2)c([N+](=O)[O-])c1,-0.8,-48.2,7.4,-11.7,65.9*,1.98*
N#C/C(=C\c1cccc(O)c1)c1nc2ccccc2o1,-3.8,0.0,5.8,-3.4,69.3*,20.7*
CN1CCN(C2=C(Cl)C(=O)C(c3cnc(N4CCCCC4)s3)=C(Cl)C2=O)CC1,-6.7,17.7,/,-0.3,83.1*,3.7*
COc1cc2ccccc2cc1C(=O)N(CCN(C)C)c1nc2ccc(C)cc2s1,2.1,10.8,2.1,35.7,3.4,/
CC(C)C(=O)Nc1ccc(S(=O)(=O)NCC2CCN(C3CCCC3)CC2)cc1,/,/,/,-16.0,/,/
SMILES,3CLpro inhibitor,DUSP3 inh,CCHF vOTU inh,PriA SSB inh,RecA splice inh,GFP chromo cs
CC(C)(C)OC(=O)N1CC=C2C(C#N)=C(N)C(C#N)(C#N)C(c3cccs3)C2C1 (stereo not drawn),5.1,6.1,-4.6,-0.5,52.9*,10.1*
C#CCOCCOCCOCCNc1nc(N2CCN(C(=O)CCCCCCCCCCNC(=O)[C@H]([C@@H](C)CC)n3cc(CCCCCN)nn3)CC2)nc(N2CCN(C(=O)CCCCCCCCCCNC(=O)[C@H](CO)n3cc(CCCCCN)nn3)CC2)n1,/,/,/,13.9,/,/
O=C(OCn1ncc(Br)c(Br)c1=O)c1ccccc1Cl,0.6,2.6,/,-8.8,63.9*,1.75*
O=C(Cn1nc(C2CC2)n(-c2ccccc2)c1=O)Nc1cccnc1,/,/,/,-3.0,/,/
Oc1cc(OCc2ccccc2F)ccc1-c1ncncc1-c1ccccc1,/,/,/,-11.0,/,/
O=C1c2ccccc2C(=O)c2c1oc(C(F)(F)F)c2C(=O)c1ccccc1,6.8,6.8,25.4,-0.7,39.2*,>38
CCCCCc1cc(=O)oc2c(C(CCN3CCCC(C)C3)c3ccc4c(c3)OCO4)c(OC)cc(OC)c12 (stereo not drawn),/,10.4,2.5,30.6,34.9*,19.6*
CN(C)c1ccc2nsnc2c1[N+](=O)[O-],-0.5,22.8,13.9,0.3,31.8*,>38
Cc1ccccc1C(=O)NCCN1CCn2cc(OCc3ccc(F)cc3)c(=O)cc2C1=O,/,/,/,-16.0,/,/
O=C(Nc1nc2c(s1)COCC2)c1ccc(-n2cccc2)cc1,/,/,/,-26.0,/,/
O=C(c1ccccc1F)N1CCSC1c1ccc(Cl)c(Cl)c1 (stereo not drawn),/,/,/,-15.0,/,/
Cc1noc(NS(=O)(=O)c2ccc(NC(=O)[C@@H]3CSCCC(=O)N3)cc2)c1C,/,/,/,-8.0,/,/
O=[N+]([O-])c1cc(C(F)(F)F)cc([N+](=O)[O-])c1NCCNC(=S)Nc1ccc(Cl)c(Cl)c1,7.8,13.3,13.1,-0.9,30.3*,>38
COc1ccc(OC)c(NC(=O)C(=O)NCC2CCN(Cc3cccs3)CC2)c1,/,/,/,-16.0,/,/
O=C1CCCC(O)=C1C(C#Cc1ccccc1)C1=C(O)CCCC1=O,-2.0,8.3,/,-1.4,30.3*,11.6*
Cc1cc(C)c2sc(N(CCN(C)C)C(=O)c3cccs3)nc2c1,/,/,/,8.0,/,/
COC(CNC(=O)c1cc(-c2ccco2)on1)c1ccc(Cl)s1 (stereo not drawn),/,/,/,-11.0,/,/
CCc1nnc(NC(=O)c2nc(S(=O)(=O)Cc3ccccc3)ncc2Cl)s1,-0.2,-11.5,2.1,-1.4,66.2*,36.9*
CCN(Cc1ccccc1)C(c1ccc(C)cc1)c1nnnn1C(C)(C)CC (stereo not drawn),3.7,8.5,-5.2,-20.4,30.3*,>38
Nc1c(N2CCCC2)cc(Cl)c2nonc12,-4.6,55.6*,/,-6.4,69.8*,5.09*
Cc1cc(C(c2ccc(O)cc2)c2cc(C)c(O)cc2C)c(C)cc1O,-4.6,16.0,-3.4,6.3,33.1*,>38
O=C(NCC1(c2cccs2)CCOCC1)C(=O)Nc1cc(F)ccc1F,/,/,/,-6.0,/,/
Cc1cc(N2C(=O)N(CC#N)S(=O)(=O)c3cccnc32)ccc1F,/,/,/,-7.0,/,/
CCOC(=O)CCCCCC(=O)Nc1ccc2c(c1)C(=O)N([C@@H](C)CO)C[C@@H](C)[C@H](CN(C)C(=O)Nc1ccccc1)OCCCC[C@H](C)O2,/,/,10.8,/,/,/
